Spn MK inh – blocks S. pneumoniae mevalonate kinase; purified MK, PK/LDH-coupled NADH absorbance 340 nm; inhibition, % at 10 µM; 0.48% of 65,000 active;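 active = ranked among the strongest by inhibition in the single 10 µM screen, a fixed top-ranked set picked for dose follow-up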
Autofluor 339 – intrinsic fluorescence of library compounds, ex339/em460 – biochemical, MLSMR library, data from DPM-DC assay, artefact control, profiling panel; AID 709; compound autofluorescence, ex339/em460 nm, NADH buffer; hits give high values; 1 = no-compound wells, NADH background; fluorescence fold increase at 10 µM; 5.5% of 65,000 active;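 active = at 10 µM, mean starting fluorescence two-fold or more over control wells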;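 note: signal is the first read of a kinetic run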
Abs 340nm – compound absorbs light at 340 nm. compound absorbance at 340 nm, fold over control. fold change at 10 µM. 65,000 tested, under 10 active. AID 708;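 active = at 10 µM dose, initial 340 nm absorbance at least 2 fold that of control wells; inactive = change under 2 fold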;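 note: initial absorbance extrapolated from kinetic A340 decline of NADH oxidation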
Spn DPM-DC inh – S. pneumoniae DPM-DC inhibition | purified DPM-DC, PK/LDH coupled NADH fluorescence | calls only at 10 µM | 0.49% of 65,000 active;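 active = the 320 compounds with the highest percent inhibition in the single-dose primary screen, excluding strongly autofluorescent ones, cut at about 32% in these data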;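 note: kinetic rate of NADH fluorescence loss reporting ADP formed by the decarboxylase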
PMK inhibit – inhibitors of Streptococcus pneumoniae phosphomevalonate kinase; purified PMK, PK/LDH-coupled NADH absorbance 340 nm; inhibition, % at 10 µM; 0.49% of 65,000 active; AID 539;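 active = top-ranked compounds by inhibition in the single 10 µM screen, taking a fixed number of the strongest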;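 note: 0% = full reaction with DMSO carrier and 100% = background rate without enzyme reaction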
NADH enzymes – inhibitors of enzymes used to reach an NAD/NADH endpoint; coupled PK/LDH NADH assays, four targets; IC50, µM (top dose mostly 10 µM), for inactives: at the highest dose inhibition; 0.02% of 65,000 active;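 active = single-dose screening hits from any of four coupled enzyme assays that gave an IC50 when retested across doses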;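 note: the DPM-DC format reads NADH fluorescence rather than 340 nm absorbance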
Numbers without * were called inactive; i = inactive; · = not tested or not shown; + = active, no number. An excerpt weighted towards active compounds, which were near 6.3% of everything screened.

SMILES	Spn MK inh	Autofluor 339	Abs 340nm	Spn DPM-DC inh	PMK inhibit	NADH enzymes
COc1ccccc1N1CCN(CC(=O)c2ccc3ccn(C(C)=O)c3c2)CC1	3	1.3	1.1	i	0	2%
CCC(CC)C(=O)Nc1c2cnn(-c3ccccc3)c2nc(=O)n1-c1ccccc1	4	2.2*	1	i	3	8%
COc1ccc(CN(C)CCc2ccccn2)cc1OC	8	1	1	i	18	9%
COc1ccc(-c2nc(C#N)c(NC(C)c3ccccc3)o2)cc1OC (configuration not stated)	5	3.9*	1	·	6	6%
COCc1cc(C)nc2sc(C(=O)N3CCN(c4ccccc4)CC3)c(N)c12	6	1.2	1.1	i	6	7%
Cc1ccc(-c2csc3nnc(SCC(=O)Nc4cccc(C)n4)n23)cc1	0	1.1	1	i	8	4%
COc1ccc(-c2ccc(-c3nnc(-c4cc(OC)ccc4OC)o3)cc2)cc1	7	3.7*	1.1	·	18	13%
CCCn1c(=NC(C)=O)c(C#N)cc2c(=O)n3cccc(C)c3nc21	0	2.9*	1	·	8	2%
Cc1cc(C)n(-c2nc3ccccc3[nH]c2=O)n1	3	2.8*	1.1	i	17	11%
CCOc1ccc(-c2nc(C#N)c(NCc3ccc4c(c3)OCO4)o2)cc1	12	1.8	1	i	5	5%
c1ccc(Cn2nnc3c(N4CCCCCC4)ncnc32)cc1	6	1	0.97	i	0	3%
Cc1ccc(C)c(OCCOCCN2CCOCC2)c1	1	1.1	1	i	0	0%
N#Cc1nc(Cc2ccccc2)oc1N1CCC(C(N)=O)CC1	11	1.1	1	i	12	8%
Cc1cc(C)cc(NC(=O)CCN2CC(C)OC(C)C2)c1 (configuration not stated)	0	1.1	1	i	5	2%
CCOc1ccc(OCC)c(NC(=O)C2CCCN(c3nc(C)cc(C)n3)C2)c1 (configuration not stated)	1	1	0.98	i	8	3%
O=C(c1cccnc1)N1CCN(C(=O)c2ccccc2F)CC1	9	1.1	0.99	i	6	2%
CCc1cc(C(=O)OC)c(NC(=O)c2cc(Br)cs2)s1	0	2.2*	1.1	i	0	0%
CN(C(=O)c1cnccn1)c1nnc(-c2cccnc2)s1	3	1.3	1	i	30*	11%
COc1cccc(NC(=O)N2CCCC2C(=O)NC2CC2)c1 (configuration not stated)	2	1.1	1	i	19	7%
O=C(Nc1cccc(-c2cnc3ccccc3n2)c1)c1ccco1	0	1.1	1.1	i	0	2%
CC(NC(=O)Cc1cccs1)C(c1cccs1)N1CCOCC1 (configuration not stated)	0	1.1	1	i	8	3%
CCOCCCNC(=O)C(c1ccc(C)cc1)N(Cc1ccc2c(c1)OCO2)C(=O)c1cnccn1 (configuration not stated)	2	1	1	i	0	3%
O=c1[nH]c2cc3c(cc2cc1CN(Cc1nnnn1CC1CCCO1)C1CCCC1)OCO3 (configuration not stated)	3	2.5*	1.2	i	11	12%
CCOc1ccc2[nH]c(=O)c(CN(CCO)C(=O)c3ccc(F)cc3)cc2c1	17	3.4*	1.1	i	2	15%
Cc1cccc(N2CCN(C(=O)Cn3sc4nc(C)cc(C)c4c3=O)CC2C)c1 (configuration not stated)	14	1.2	1.1	i	0	9%
SMILES	Spn MK inh	Autofluor 339	Abs 340nm	Spn DPM-DC inh	PMK inhibit	NADH enzymes
N#CCSc1n[nH]c2nc3c(c(=O)n12)C1(CCCC1)Cc1ccccc1-3	8	2.2*	1.1	·	0	4%
COc1ccc2[nH]c(=O)c(CN(Cc3ccccc3OC)Cc3nnnn3CC3CCCO3)cc2c1 (configuration not stated)	3	2.3*	1.1	i	7	11%
CC(C)CCN1C(=O)c2ccc(C(=O)OCn3nnc4ccccc4c3=O)cc2C1=O	0	1	1	i	14	5%
Cc1cc(C)c2cc(CN(CCO)C(=O)Nc3ccc(F)cc3)c(=O)[nH]c2c1	8	1.2	1	i	6	5%
O=C(Nc1ccc(N2CCN(Cc3ccccc3Cl)CC2)cc1)c1cccnc1	6	1	1	i	4	3%
CCN(CC)S(=O)(=O)c1ccc(Nc2nc3ccccc3n3nnnc23)cc1	0	3.6*	1.1	i	7	7%
O=C(CCCCCn1c(SCc2ccncc2)nc2ccccc2c1=O)NCc1ccco1	6	0.99	1	i	12	3%
COC(=O)c1ccccc1NC(=O)CN1CCN(C23CC4CC(CC(C4)C2)C3)CC1	6	1.1	1	i	4	3%
O=c1c2ccccc2c2ccccc2c(=O)n1Cc1ccco1	11	1.1	1	i	2	7%
C=CCn1c(N)c(C(=O)NCC2CCCO2)c2nc3ccccc3nc21 (configuration not stated)	9	3.8*	1	·	7	8%
CC(C)Cn1cc(C(=O)N2CCN(c3ccccn3)CC2)c2c3ccccc3n(C)c2c1=O	9	2.1*	1	i	7	5%
COc1ccccc1N1CCN(c2nc(N)c(C#N)c(CC#N)c2C#N)CC1	7	1.1	1.1	i	4	7%
CN(C(=O)C1CCCO1)c1nnc(-c2ccccn2)s1 (configuration not stated)	1	4.8*	1.2	·	0	1%
O=C(NCCCN1CCOCC1)c1cccs1	9	1.1	1.1	i	17	10%
CCOC(=O)C1CCN(Cc2ccc(C(=O)OC)cc2)CC1	60*	1	1	i	8	6%
O=C(Cn1cc(C(=O)c2cccs2)c2ccccc21)NCc1ccc2c(c1)OCO2	5	1.1	1.1	i	4	4%
COc1cc(C(=O)Nc2ccc3c(c2)OCCO3)c(-n2cnnn2)cc1OC	0	1	1	i	10	8%
N#CCCn1c2ccccc2c2nc3ccccc3nc21	9	1.6	1.1	i	11	13%
Cc1cc(OCC(=O)N2CCCC2)ccc1Cl	1	1.1	1	i	1	1%
COC(=O)c1cc(-c2c(C)oc3cc(OC)ccc3c2=O)c(C)o1	8	1.1	1	i	19	9%
CCN(CC)c1ccc2c(C)c(-c3ccc(N)cc3)c(=O)oc2c1	1	2.5*	0.98	·	12	6%
O=C(NCc1ccc2c(c1)OCO2)c1cc2ncc(Br)cn2n1	9	1.1	1.1	i	11	7%
CCN1C(=O)/C(=C2/Sc3ccc(OC)cc3N2C)SC1=Nc1ccc(C(C)=O)cc1	1	1.1	1.1	i	25*	11%
CCCc1cc(C(=O)Nc2sc(C)c(C)c2C(=O)OCC)no1	2	2.4*	1	·	4	3%

High-throughput results deposited in PubChem BioAssay by SRMLSC.
